From PubChem BioAssay
Shown are actives, neighbours in structure and some others; about 19% of the full set was active somewhere.
HT1080-NT tox = kills 2HG-producing HT-1080-NT fibrosarcoma cells; HT-1080-NT fibrosarcoma viability, CellTiter-Glo ATP luminescence, 48 h; Potency, µM (top dose mostly 46.1 µM), without a hit: top-dose activity, negative = less viability, usual class: cytotoxic; 360,000 tested, 1.6% active;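 further: NT is the 2HG producing partner of a matched IDH1 knockdown line; potency means the concentration at half of the fitted maximal effect; 0% = DMSO-treated cells and -100% = media-only wells without cells; nearly all actives have a fitted effect of over 55% in size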
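A 48-hour cytotoxicity screen used HT-1080-NT cells plated 2 hours before compound delivery. ATP-based CellTiter-Glo luminescence measured viability, normalized to DMSO and no-cell controls.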
IL1B secr inh = inhibitors of inflammasome signaling (IL-1 beta secretion); THP-1 LPS/ATP IL-1B secretion, AlphaLISA, 16 h; hits give low values; 360,000 tested, 4.7% active; activity change, % at 57.5 µM; in the data active means activity change below about -50%; inconclusive means mostly about -30% to -49%
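THP-1 cells pretreated 1 hr with compounds (up to 57.5 uM final), then stimulated with LPS (250 ng/mL final) plus ATP (1.25 mM final); secreted IL-1B measured by AlphaLISA after 16 hr, decreased signal indicating inhibition.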
HT1080 IDH1KD tx = toxicity to HT-1080 IDH1 knockdown cells (counter line) | HT-1080 IDH1 knockdown viability, ATP luminescence, 48 h | Potency, µM (series often up to 46.1 µM), for inactives: at the highest dose activity, negative = toxicity, most hits filed as cytotoxic | 360,000 tested, 2% active;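 further: potency means the concentration at half of the fitted maximal effect; 0% = DMSO wells and -100% = cell-free medium wells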
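Knockdown cells (IDH1KD HT-1080) received compounds 2 h after plating at 750 cells/well and were kept 48 h at 37 °C in 5% FBS RPMI. A CellTiter-Glo luminescence read gave % activity for curve fitting.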
TDP1 cell CPT = DT40-hTDP1 cell growth loss with CPT. Potency, µM (highest dose often 46.2 µM), inactives show at the highest dose activity change, negative = growth inhibition, actives largely listed as inhibitors. AID 686979. chicken DT40 Tdp1-/-;hTDP1 cells + 20 nM CPT, ATP luminescence, 48 h. 420,000 tested, 12% active; further: potency means the concentration at half of the fitted maximal effect; nearly all actives have a fitted effect of over 55% in size
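Chicken DT40 Tdp1-/- cells complemented with human TDP1, 400 cells/well, exposed to compounds plus 20 nM camptothecin for at least 48 h at 37 C; viability read as ATP content by CellTiter-Glo luminescence.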
TDP1 cell noCPT = qHTS for Inhibitors of human tyrosyl-DNA phosphodiesterase 1 (TDP1): qHTS in cells in absence of CPT; 420,000 tested, 15% active; Potency, µM (series often up to 46.2 µM), without a hit: at the top dose activity change, negative = growth inhibition, usual class: inhibitors; DT40 Tdp1-/- hTDP1 cells, no CPT, ATP luminescence, 48 h; further: potency means the concentration at half of the fitted maximal effect; nearly all actives have a fitted effect of over 55% in size
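DT40 Tdp1-/-;hTDP1 cells, no CPT (DMSO vehicle only), 400 cells/well; compounds pin-transferred; ≥48 hr, 37 °C; CellTiter-Glo 30 min RT dark, luminescence read.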
Numbers without * were called inactive; i = inactive; u = inconclusive; x = not tested or not shown; [ ] = remark or other dose. Unless noted, the call rests on the fitted dose curve; in most records, active means well fitted curve in the direction sought with a large enough effect; inconclusive means small, poorly fitted or top-dose-only effect, or another doubt; inactive means no such curve, though single readings can be large; an effect the other way counts as inactive or inconclusive. Unless noted, on the % scale 0 is the no-effect control and ±100 the full control effect.

SMILES | HT1080-NT tox | IL1B secr inh | HT1080 IDH1KD tx | TDP1 cell CPT | TDP1 cell noCPT
COc1ccc(OC)c(Nc2nc(-c3sc(NC(=O)CC(C)C)nc3C)cs2)c1 | -16% | 2 | u | 15µM* | 16µM*
Fc1ccc(Nc2nc(-c3ccncc3)nc3ccccc23)cc1F | -8% | -5 | -2% | x | x
CSCCn1c(C(C)(C)C)cc(C(=O)O)c1C | 5% | 4 | 3% | 15% | 3%
COc1cccc(/C=C/c2nc3ccccc3c(=O)n2-c2ccc(C)c(C)c2)c1OC | x | x | x | 10µM* | 8.2µM*
Cc1ccc(C)c(Cn2c3ccccc3c3cnn(CC(=O)NCCC4=CCCCC4)c(=O)c32)c1 | x | x | x | -5% | -10%
O=[N+]([O-])c1ccc(O)c(/C=N\N=C2c3ccccc3-c3ccccc32)c1 | -17% | -23 | -7% | 23µM* | 12µM*
COc1cc(NC(=O)COc2cc(O)c3c(c2)OC(C)(C)CC3=O)cc(OC)c1OC | -20% | -3 | u | 0.46µM* | 0.26µM*
CC1=CC(C)(C)N(C(=O)CSc2nnc(-c3ccc(C)cc3)o2)c2ccc(C)cc21 | -2% | 5 | -7% | u | 18µM*
CCCCOC(=O)c1ccc(NC(=O)C(=O)NCc2ccncc2)cc1 | -19% | 24 | -20% | 23µM* | 23µM*
COc1ccc(OC)c(NC(=O)c2ccccc2NS(=O)(=O)c2cccc3cccnc23)c1 | -4% | 5 | -2% | 3% | 29µM*
Cc1nn2c(Nc3ccc(F)cc3)c3c(nc2c1-c1ccccc1)CCC3 | 8% | 11 | 9% | -18% | -2%
CC1CCCN(S(=O)(=O)c2ccc(NC(=O)CN3CCN(C)CC3)cc2)C1 (stereo unspecified) | 9% | 4 | 8% | u | -3%
O=C1CCC(=O)N(O)CCCCCNC(=O)CCC(=O)N(O)CCCCNC(=O)CCC(=O)N(O)CCCCCN1 | -29% | -3 | u | u | u
COc1cccc(C(=O)NC2CCN(CC(=O)Nc3ccccc3Cl)CC2)c1 | -3% | 32 | -3% | u | u
CC(O)(c1cccc(F)c1)c1nc(-c2cccc(C#N)c2)cs1 (stereo unspecified) | u | 16 | -5% | u | u
Cc1ccc(CCNC(=O)c2cc(Nc3ccc(C)c(C)c3)nc3ccccc23)cc1 | x | x | x | -21% | u
COCCN(C(=O)c1snc(C(N)=O)c1N)C(C(=O)NC1CCCCC1)c1ccc(OC)c(OC)c1 (stereo unspecified) | 0% | -12 | 2% | 3% | -26%
CCOc1ccc(Nc2ncnc3c2cnn3-c2ccc(F)cc2)cc1 | x | x | x | -19% | -25%
COCCCn1c(SCC(=O)c2ccccc2)nc2ccccc2c1=O | -18% | -11 | -1% | u | 23µM*
COc1ccc(CCCNC(=O)C2Cc3c(-c4ccccc4)ccnc3O2)cc1 (stereo unspecified) | 8.2µM* | -22 | u | 6.5µM* | 5.8µM*
CC1([N+](=O)[O-])COC(C=Cc2ccccc2)OC1 (stereo unspecified) | 16% | 1 | 12% | 2% | 0%
COc1ccc(CN2CCC(C(=O)Nc3ccc(Oc4cccnc4)cc3)CC2)cc1 | -1% | i | -13% | u | -11%
O=C(CN1N=C(c2ccccc2)CCC1=O)NCc1ccc(F)cc1Cl | x | x | x | -28% | u
Cc1cc(Br)ccc1Nc1nc(N)nc(N)c1N=O | -7% | u | -4% | 10µM* | u
Cc1nn(CC(=O)NC2CC2)c(C)c1S(=O)(=O)N(C)C | 2% | 22 | 2% | -6% | -20%
SMILES | HT1080-NT tox | IL1B secr inh | HT1080 IDH1KD tx | TDP1 cell CPT | TDP1 cell noCPT
NC(=O)c1cc(S(=O)(=O)NCCc2ccc(Cl)cc2)cs1 | 0% | 10 | 0% | -12% | 5%
Nc1nc(Cl)nc2ccc(Br)cc12 | -9% | 22 | -8% | u | 12µM*
CC1=NN(C(N)=S)C(=O)C1N=Nc1ccc(O)cc1 (stereo unspecified) | -14% | 49 | -22% | -20% | 26µM*
COc1ccc(-n2nc3c(N4CCC(C(=O)N5CCCCCC5)CC4)nnc(C)c3c2C)cc1 | -18% | -15 | u | u | u
COc1ccc(C)cc1NC(=O)COC(=O)c1c(C)nn(-c2ccccc2)c1C | -7%[9.24 µM] | -4 | -12% | 21µM* | 12µM*
COc1ccccc1N1CCN(CCCNC(=O)c2nnc(Cc3c(F)cccc3Cl)o2)CC1 | x | x | x | -26% | u
Cc1ccc2c(c1)C(c1ccccc1)N(C(=O)c1ccccc1[N+](=O)[O-])CC(=O)N2 (stereo unspecified) | 2% | 20 | -17% | 12µM* | 9.2µM*
CCN(c1ccccc1)S(=O)(=O)c1cc([N+](=O)[O-])ccc1N | -2% | 23 | -9% | 1% | -29%
CN1CCN(c2ncnc3ccc(-c4cccc(NS(C)(=O)=O)c4)cc23)CC1 | x | x | x | 3.7µM* | 6.5µM*
Cc1cccc(N2CCN(C(c3ccccc3)c3nnnn3C(C)(C)C)CC2)c1C (stereo unspecified) | 7% | -12 | 2% | u | 23µM*
COc1cccc(C(c2sc3nc(-c4ccco4)nn3c2O)N2CCN(c3ccccc3F)CC2)c1 (stereo unspecified) | x | x | x | -24% | -23%
COc1ccc(NC2CCCN(C(=O)CCC3=NNC(=O)CC3)C2)cc1 (stereo unspecified) | 6% | 12 | 10% | 5% | 1%
CC(=O)N(C)c1ccc(NC(=O)Nc2ccc(C)cc2)cc1 | 3% | -20 | 2% | -25% | 19%
CC(=O)c1ccc(NC(=O)c2nc(-c3ccccc3)n(-c3ccc(C)cc3)n2)cc1 | x | x | x | u | 18µM*
COC(=O)C1CCN(Cc2ccc3c(c2)CN(C(=O)c2ncc(C)[nH]2)CCO3)CC1 | x | x | x | 3%[9.04 µM] | -13%
Cc1noc(C)c1COC(=O)c1cnc(Cl)c(Cl)c1 | u | -54* | u | 22% | 16%
COc1ccc(OC)c(NC(=O)c2cc(-c3ccc(Cl)s3)nc3ccccc23)c1 | x | x | x | -28% | 15µM*
CSCC[C@H](N)C(=O)N1CCC(C(=O)N[C@H](C(=O)NCc2ccccc2F)C(C)C)CC1 | 0% | 0 | -1% | 20% | 8%
Cc1ccc(S(=O)(=O)N(C)C)cc1NC(=O)c1cc(-c2ccncc2)nc2ccccc12 | -2% | -10 | -2% | u | 4.1µM*
